Source: PubChem
KDM5B inhibitor: KDM5B demethylase inhibition. Potency, µM (titrated, usually from 57.7 µM), hits mostly inhibitors. KDM5B demethylase, FDH-coupled NADH fluorescence (FDH is formaldehyde dehydrogenase). 220,000 tested, 2.6% active. AID 1347165; active = well fitted inhibition curve with a large enough effect; note: 0% is about no effect; nearly all actives have a fitted effect of over 70% in size
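Inhibition is measured as reduced NADH fluorescence generation from FDH coupling to formaldehyde release. Truncated KDM5BΔAP at 200 nM final acts on H3K4me3 peptide (12.5 µM in substrate mix) in pH 7.5 HEPES buffer with Tween-20, 30 min, room temperature.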
Numbers without * were called inactive. Only a selection was taken, and hits are over-represented in it overall. Potency is the fitted concentration of half-maximal effect.

How did Cc1noc2c(Nc3ccc(C(N)=O)cc3)cc(-c3ccc(F)cc3)nc12 do in these assays?
KDM5B inhibitor: 16µM*

Results for O=C(C1CCCC1)N1CCN(c2nc3ccccc3o2)CC1 ?
KDM5B inhibitor: inactive

Results for Cn1nc(C2CCNC2)c2c(C(=O)N3CCC(F)CC3)cc(C3CC3)nc21 (stereo unspecified) ?
KDM5B inhibitor: 79µM*

What do the screens show for `COc1ccc(Nc2nc3ccccc3nc2NS(=O)(=O)c2ccc(C)cc2)cc1Cl`?
KDM5B inhibitor: inactive

Results for COc1cccc(C(=O)N2CC(Oc3ccc(-c4noc(-c5ccccc5)n4)cc3)C2)c1 ?
KDM5B inhibitor: inactive

Results for CC(C)(C)c1cc(C[C@H]2CNCC[C@H]2CC(=O)Nc2nccs2)no1 ?
KDM5B inhibitor: inactive

What do the screens show for `CCc1c(C(=O)N2CCC(CO)(Cc3ccccc3)CC2)[nH]c2ccccc12`?
KDM5B inhibitor: inactive

What do the screens show for `CC(C)C(=O)N1CCCCCCNC(=O)[C@@H]2C[C@@H](C(=O)NCCc3c[nH]c4ccccc34)C[C@@H]21`?
KDM5B inhibitor: inactive

How did Cc1ccc(-c2cccc(CN)c2)cc1Cl do in these assays?
KDM5B inhibitor: inactive

How did Fc1ccc(Nc2cc3c(cn2)CN(Cc2ccncc2)CCN3)cc1Cl do in these assays?
KDM5B inhibitor: inactive

How did O=C(Nc1ccc(C23CC4CC(CC(C4)C2)C3)cc1)c1cccc[n+]1[O-] do in these assays?
KDM5B inhibitor: inactive

Results for CC(C)c1nnsc1CNC(=O)C1CCC(=O)N(CC2CCCCC2)C1 (stereo unspecified) ?
KDM5B inhibitor: inactive

Results for COc1cccc(CNC(=O)CSc2nnc(C)n2C2CC2)c1 ?
KDM5B inhibitor: inactive

Results for COc1cc2c(cc1OC)-c1c(c(C(=O)NCCN(C)C)nn1-c1ccccc1)C2 ?
KDM5B inhibitor: inactive

How did COc1ccc2c(=O)c(-c3ccc(OC)c(OC)c3)c(C)oc2c1 do in these assays?
KDM5B inhibitor: inactive

How did CN(Cc1ccc(CN2CCCC(O)(CO)C2)o1)S(C)(=O)=O (stereo unspecified) do in these assays?
KDM5B inhibitor: inactive

What do the screens show for `COc1ccc2cc(CNC(=O)c3nn(C)c(=O)c4ccccc34)ccc2c1`?
KDM5B inhibitor: inactive

How did CCn1c(=O)n(CC)c2cc(N3CCCC3)c(NC(=O)Nc3cc(Cl)c(OC)cc3OC)cc21 do in these assays?
KDM5B inhibitor: inactive

How did CN(Cc1ccc(Cl)c(Cl)c1)C(=O)Cn1nnn(-c2cccs2)c1=O do in these assays?
KDM5B inhibitor: inactive

Results for Cc1ccc(NC(=O)CSc2nc3c(=O)[nH]cnc3n2C)cc1F ?
KDM5B inhibitor: inactive

What do the screens show for `N#Cc1ccc(CNc2cccc(Br)c2)c(F)c1`?
KDM5B inhibitor: inactive

Results for CCn1cnc2c1c(=O)n(CC(=O)Nc1c(C)cccc1C)c(=O)n2Cc1ccccc1 ?
KDM5B inhibitor: inactive

How did C[C@@H](C(=O)N1CCN(c2ccc(F)cc2)CC1)n1cnc2ccccc2c1=O do in these assays?
KDM5B inhibitor: inactive

How did COc1ccc(-c2nc3n(c2C(=O)Nc2cccc(C(F)(F)F)c2)CCS3(=O)=O)cc1 do in these assays?
KDM5B inhibitor: inactive

Results for CC(C)c1noc(-c2ccn3c(CNC(=O)Cc4ccccc4Cl)nnc3c2)n1 ?
KDM5B inhibitor: 16µM*

What do the screens show for `O=C(Cc1c[nH]c2ncc(-c3ccsc3)cc12)N1CCOCC1`?
KDM5B inhibitor: 32µM*

How did COCCn1ncc(N2CCCC(CC(=O)NCCC3=CCCCC3)C2)cc1=O (stereo unspecified) do in these assays?
KDM5B inhibitor: inactive

Results for CC(=O)c1ccc(S(=O)(=O)NCCc2cccc3cccnc23)cc1 ?
KDM5B inhibitor: inactive

Results for C[C@@H]1CN(C(=O)c2cc(-c3ccco3)nc3c(Cl)cccc23)C[C@]1(C)O ?
KDM5B inhibitor: inactive

How did COCc1nnc2n1CCC(NC(=O)c1n[nH]c3ccccc13)CC2 (stereo unspecified) do in these assays?
KDM5B inhibitor: 28µM*

Results for CCCOc1ccc(C(N)=O)cc1 ?
KDM5B inhibitor: inactive

Results for Cc1ccc(O)c(CN2CCCC(c3nc(CC(C)C)no3)C2)c1 (stereo unspecified) ?
KDM5B inhibitor: inactive

What do the screens show for `CCc1noc(-c2ccn3c(CNC(=O)c4cc(Cl)ccc4OC)nnc3c2)n1`?
KDM5B inhibitor: inactive

What do the screens show for `CCCc1noc(-c2ccn3c(CNC(=O)c4ccccc4OCC)nnc3c2)n1`?
KDM5B inhibitor: 10µM*

What do the screens show for `Cc1ccc(NC(=O)CCc2ncc(-c3ccc(F)cc3)o2)c(C)c1`?
KDM5B inhibitor: inactive

Results for O=C(Nc1ccccc1-c1ccccc1)c1ccc(Cl)cc1 ?
KDM5B inhibitor: inactive

Results for COc1ccc(CCNC(=O)c2ccc3nc(C)cn3c2)cc1 ?
KDM5B inhibitor: 28µM*

How did Cc1[nH]c2ccccc2c1CC(=O)NCc1cn2ccccc2n1 do in these assays?
KDM5B inhibitor: inactive

What do the screens show for `Cc1ccc(CN2CC(C(=O)Nc3ccc(C)cn3)CC2=O)cc1` (stereo unspecified)?
KDM5B inhibitor: inactive

How did CCc1cnc(C)nc1N1CCC2(CC1)CC(c1ccccc1)C(=O)N2C (stereo unspecified) do in these assays?
KDM5B inhibitor: inactive
